# What was measured:
# [1] = target: T1, Inhibitor of nuclear factor kappa-B kinase subunit epsilon (Homo sapiens) (UniProt Q14164); conditions: at 1 µM;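 note: reported values are averaged percent inhibition figures against human IKKε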
# T1 sequence (whole entry): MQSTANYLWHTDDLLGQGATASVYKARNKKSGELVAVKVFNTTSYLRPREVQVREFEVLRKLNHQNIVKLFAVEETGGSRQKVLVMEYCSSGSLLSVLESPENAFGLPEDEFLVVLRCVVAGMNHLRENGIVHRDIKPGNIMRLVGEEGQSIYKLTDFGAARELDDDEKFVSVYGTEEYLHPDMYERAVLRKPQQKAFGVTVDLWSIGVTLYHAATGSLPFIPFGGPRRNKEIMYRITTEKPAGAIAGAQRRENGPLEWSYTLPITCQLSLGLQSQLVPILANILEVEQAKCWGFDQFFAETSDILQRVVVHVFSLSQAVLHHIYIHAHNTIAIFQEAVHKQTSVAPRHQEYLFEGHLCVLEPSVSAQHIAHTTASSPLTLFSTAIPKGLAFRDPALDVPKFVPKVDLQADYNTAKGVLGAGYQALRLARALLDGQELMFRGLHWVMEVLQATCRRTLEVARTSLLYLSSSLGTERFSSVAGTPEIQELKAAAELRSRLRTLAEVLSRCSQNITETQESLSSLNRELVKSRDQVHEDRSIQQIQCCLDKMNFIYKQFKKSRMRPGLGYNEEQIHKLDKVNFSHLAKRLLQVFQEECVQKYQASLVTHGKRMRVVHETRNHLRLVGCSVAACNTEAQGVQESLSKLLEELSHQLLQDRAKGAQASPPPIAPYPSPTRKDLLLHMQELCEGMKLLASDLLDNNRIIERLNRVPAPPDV
# [2] = target: T2, Serine/threonine-protein kinase Nek1 (Homo sapiens) (UniProt Q96PY6); conditions: at 0.1 µM
# T2 sequence (whole entry): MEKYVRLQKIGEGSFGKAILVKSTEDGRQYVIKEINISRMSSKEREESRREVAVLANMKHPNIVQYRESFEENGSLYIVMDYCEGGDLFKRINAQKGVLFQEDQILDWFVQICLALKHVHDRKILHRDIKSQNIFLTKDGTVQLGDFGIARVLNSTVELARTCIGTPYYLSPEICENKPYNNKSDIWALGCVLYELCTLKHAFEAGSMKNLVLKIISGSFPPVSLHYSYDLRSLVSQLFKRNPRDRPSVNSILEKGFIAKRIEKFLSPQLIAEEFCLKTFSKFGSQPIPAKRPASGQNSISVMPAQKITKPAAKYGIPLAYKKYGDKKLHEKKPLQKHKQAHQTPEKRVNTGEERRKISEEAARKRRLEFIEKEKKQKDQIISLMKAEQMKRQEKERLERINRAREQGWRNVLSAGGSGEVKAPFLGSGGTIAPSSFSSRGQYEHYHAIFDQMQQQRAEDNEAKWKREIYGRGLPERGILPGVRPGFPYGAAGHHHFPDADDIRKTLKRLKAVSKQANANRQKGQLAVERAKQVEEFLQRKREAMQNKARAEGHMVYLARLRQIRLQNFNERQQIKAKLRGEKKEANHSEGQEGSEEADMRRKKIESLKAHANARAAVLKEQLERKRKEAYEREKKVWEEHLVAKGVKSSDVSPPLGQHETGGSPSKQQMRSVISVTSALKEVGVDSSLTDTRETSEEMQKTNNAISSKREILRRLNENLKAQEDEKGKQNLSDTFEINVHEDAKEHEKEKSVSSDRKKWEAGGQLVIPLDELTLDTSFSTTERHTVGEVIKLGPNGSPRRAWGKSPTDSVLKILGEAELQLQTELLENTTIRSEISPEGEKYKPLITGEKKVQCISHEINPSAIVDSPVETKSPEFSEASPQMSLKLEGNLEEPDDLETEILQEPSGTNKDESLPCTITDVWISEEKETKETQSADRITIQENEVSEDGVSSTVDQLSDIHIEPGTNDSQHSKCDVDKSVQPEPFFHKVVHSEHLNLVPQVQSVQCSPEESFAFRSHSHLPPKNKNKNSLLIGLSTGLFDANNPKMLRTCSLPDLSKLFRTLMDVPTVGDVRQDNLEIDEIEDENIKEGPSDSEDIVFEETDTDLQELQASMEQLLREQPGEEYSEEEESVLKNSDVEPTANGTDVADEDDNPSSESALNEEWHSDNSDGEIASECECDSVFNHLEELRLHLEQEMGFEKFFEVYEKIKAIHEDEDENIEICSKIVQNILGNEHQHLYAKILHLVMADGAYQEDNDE
# [3] = target: T2, Serine/threonine-protein kinase Nek1 (Homo sapiens); conditions: at 1 µM
# [4] = target: T3, Serine/threonine-protein kinase Nek2 (Homo sapiens) (UniProt P51955); conditions: at 0.1 µM
# T3 sequence (whole entry): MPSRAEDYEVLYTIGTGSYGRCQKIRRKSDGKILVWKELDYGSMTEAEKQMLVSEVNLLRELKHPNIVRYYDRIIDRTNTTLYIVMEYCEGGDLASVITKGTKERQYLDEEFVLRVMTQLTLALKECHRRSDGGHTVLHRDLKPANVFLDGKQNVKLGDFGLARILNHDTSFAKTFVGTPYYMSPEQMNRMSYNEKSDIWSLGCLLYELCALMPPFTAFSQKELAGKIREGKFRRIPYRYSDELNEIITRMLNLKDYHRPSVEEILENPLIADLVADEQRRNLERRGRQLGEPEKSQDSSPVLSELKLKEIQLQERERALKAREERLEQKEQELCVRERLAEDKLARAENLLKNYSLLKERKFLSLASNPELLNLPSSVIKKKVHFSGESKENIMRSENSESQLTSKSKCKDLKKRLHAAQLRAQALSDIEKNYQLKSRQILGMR
# [5] = target: T3, Serine/threonine-protein kinase Nek2 (Homo sapiens); conditions: at 1 µM
# [6] = target: Serine/threonine-protein kinase Nek6 (Homo sapiens) (UniProt Q9HC98); conditions: at 0.1 µM
# Serine/threonine-protein kinase Nek6 (Homo sapiens), sequence (Q9HC98 whole entry): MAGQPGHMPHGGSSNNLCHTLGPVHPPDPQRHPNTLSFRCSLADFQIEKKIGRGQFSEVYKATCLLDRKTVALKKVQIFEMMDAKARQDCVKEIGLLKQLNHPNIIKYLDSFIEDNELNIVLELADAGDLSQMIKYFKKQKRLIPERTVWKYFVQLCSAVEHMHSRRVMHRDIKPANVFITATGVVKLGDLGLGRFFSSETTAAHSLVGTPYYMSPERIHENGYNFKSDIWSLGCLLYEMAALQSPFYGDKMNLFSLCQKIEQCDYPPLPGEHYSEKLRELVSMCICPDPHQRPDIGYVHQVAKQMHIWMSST
# [7] = target: Serine/threonine-protein kinase Nek6 (Homo sapiens) (UniProt Q9HC98); conditions: at 1 µM
# [8] = target: Serine/threonine-protein kinase Nek7 (Homo sapiens) (UniProt Q8TDX7); conditions: at 0.1 µM
# Serine/threonine-protein kinase Nek7 (Homo sapiens), sequence (Q8TDX7 whole entry, looked up): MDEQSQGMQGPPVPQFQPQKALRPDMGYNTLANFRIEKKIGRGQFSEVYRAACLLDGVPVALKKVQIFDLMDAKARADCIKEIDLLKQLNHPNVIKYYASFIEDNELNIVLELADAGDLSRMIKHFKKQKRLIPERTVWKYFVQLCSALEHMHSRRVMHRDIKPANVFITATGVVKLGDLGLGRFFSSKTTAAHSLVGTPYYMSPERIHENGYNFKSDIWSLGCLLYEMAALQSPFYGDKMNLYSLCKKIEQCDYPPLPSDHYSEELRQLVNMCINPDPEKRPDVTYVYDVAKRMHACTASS
# [9] = target: Serine/threonine-protein kinase Nek7 (Homo sapiens) (UniProt Q8TDX7); conditions: at 1 µM
# [10] = target: T4, Serine/threonine-protein kinase Nek9 (Homo sapiens) (UniProt Q8TD19); conditions: at 0.1 µM
# T4 sequence (whole entry): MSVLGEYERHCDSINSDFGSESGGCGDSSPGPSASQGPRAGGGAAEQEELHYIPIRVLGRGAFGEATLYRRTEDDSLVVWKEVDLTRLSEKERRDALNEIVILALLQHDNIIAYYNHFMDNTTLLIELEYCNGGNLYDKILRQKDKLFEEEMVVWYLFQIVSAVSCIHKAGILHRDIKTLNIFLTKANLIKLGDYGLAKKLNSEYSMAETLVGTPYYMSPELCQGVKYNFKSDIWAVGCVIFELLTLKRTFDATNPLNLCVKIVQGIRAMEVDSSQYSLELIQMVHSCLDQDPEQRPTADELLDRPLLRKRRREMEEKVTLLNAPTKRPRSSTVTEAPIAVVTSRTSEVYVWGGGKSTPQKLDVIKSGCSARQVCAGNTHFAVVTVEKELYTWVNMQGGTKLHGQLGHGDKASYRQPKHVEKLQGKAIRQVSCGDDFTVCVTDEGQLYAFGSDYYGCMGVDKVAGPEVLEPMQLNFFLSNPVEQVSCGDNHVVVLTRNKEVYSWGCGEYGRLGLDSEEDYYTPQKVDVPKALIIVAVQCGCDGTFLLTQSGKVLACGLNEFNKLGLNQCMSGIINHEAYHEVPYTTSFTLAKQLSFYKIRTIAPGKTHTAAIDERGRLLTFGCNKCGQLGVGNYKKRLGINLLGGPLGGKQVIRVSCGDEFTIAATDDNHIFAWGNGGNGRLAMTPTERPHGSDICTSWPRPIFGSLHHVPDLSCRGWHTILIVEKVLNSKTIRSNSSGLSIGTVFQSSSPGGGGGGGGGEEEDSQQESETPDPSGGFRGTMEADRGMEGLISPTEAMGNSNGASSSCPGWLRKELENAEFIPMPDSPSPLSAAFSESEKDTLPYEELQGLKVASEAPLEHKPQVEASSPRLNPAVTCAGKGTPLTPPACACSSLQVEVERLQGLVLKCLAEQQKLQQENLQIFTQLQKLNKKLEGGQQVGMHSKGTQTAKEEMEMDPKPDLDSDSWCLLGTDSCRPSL
# [11] = target: T4, Serine/threonine-protein kinase Nek9 (Homo sapiens); conditions: at 1 µM
# [12] = target: Serine/threonine-protein kinase PLK1 (Homo sapiens) (UniProt P53350); conditions: at 0.1 µM
# Serine/threonine-protein kinase PLK1 (Homo sapiens), sequence (P53350 whole entry): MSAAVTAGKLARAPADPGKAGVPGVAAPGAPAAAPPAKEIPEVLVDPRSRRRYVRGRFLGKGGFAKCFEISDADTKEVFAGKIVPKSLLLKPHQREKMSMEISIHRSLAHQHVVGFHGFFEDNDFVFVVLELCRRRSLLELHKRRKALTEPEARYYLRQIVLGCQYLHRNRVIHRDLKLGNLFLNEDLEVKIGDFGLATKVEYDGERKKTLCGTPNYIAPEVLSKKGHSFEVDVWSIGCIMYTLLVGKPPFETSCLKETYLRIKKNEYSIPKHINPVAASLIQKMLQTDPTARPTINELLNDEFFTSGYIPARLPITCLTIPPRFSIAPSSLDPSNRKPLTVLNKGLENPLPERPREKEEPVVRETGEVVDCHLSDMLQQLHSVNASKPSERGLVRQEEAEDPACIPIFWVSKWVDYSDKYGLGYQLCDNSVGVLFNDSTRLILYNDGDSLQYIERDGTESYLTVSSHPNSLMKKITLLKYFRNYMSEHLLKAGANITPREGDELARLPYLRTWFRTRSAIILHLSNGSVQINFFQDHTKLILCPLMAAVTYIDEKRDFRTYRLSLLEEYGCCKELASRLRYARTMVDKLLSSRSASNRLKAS
# [13] = target: Serine/threonine-protein kinase PLK1 (Homo sapiens) (UniProt P53350); conditions: at 1 µM
# [14] = target: T5, Dual specificity protein kinase TTK (Homo sapiens) (UniProt P33981); conditions: at 0.1 µM
# T5 sequence (whole entry): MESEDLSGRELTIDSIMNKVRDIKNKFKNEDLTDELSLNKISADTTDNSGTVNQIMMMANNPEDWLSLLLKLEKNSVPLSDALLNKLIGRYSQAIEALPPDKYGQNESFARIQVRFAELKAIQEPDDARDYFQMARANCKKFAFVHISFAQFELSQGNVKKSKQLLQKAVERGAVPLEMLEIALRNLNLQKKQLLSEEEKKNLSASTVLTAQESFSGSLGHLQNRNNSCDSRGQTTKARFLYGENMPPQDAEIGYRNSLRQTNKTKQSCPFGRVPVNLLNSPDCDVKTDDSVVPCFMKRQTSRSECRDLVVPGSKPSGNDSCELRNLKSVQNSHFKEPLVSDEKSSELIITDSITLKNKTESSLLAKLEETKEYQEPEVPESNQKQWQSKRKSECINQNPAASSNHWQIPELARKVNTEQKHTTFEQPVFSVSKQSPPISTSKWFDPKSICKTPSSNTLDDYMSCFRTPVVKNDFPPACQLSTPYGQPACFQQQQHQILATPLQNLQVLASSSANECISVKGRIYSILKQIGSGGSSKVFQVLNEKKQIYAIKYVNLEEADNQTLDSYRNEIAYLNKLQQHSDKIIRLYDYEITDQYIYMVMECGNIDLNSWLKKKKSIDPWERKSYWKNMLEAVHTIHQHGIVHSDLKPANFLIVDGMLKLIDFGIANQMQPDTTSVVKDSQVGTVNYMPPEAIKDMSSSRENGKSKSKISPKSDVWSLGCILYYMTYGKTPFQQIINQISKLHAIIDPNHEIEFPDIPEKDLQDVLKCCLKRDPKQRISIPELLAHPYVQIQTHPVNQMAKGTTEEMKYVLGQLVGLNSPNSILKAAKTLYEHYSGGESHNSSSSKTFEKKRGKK
# [15] = system: T6, Receptor-type tyrosine-protein kinase FLT3 (Homo sapiens), P36888 [D835Y]; conditions: at 1 µM
# T6 sequence (whole entry): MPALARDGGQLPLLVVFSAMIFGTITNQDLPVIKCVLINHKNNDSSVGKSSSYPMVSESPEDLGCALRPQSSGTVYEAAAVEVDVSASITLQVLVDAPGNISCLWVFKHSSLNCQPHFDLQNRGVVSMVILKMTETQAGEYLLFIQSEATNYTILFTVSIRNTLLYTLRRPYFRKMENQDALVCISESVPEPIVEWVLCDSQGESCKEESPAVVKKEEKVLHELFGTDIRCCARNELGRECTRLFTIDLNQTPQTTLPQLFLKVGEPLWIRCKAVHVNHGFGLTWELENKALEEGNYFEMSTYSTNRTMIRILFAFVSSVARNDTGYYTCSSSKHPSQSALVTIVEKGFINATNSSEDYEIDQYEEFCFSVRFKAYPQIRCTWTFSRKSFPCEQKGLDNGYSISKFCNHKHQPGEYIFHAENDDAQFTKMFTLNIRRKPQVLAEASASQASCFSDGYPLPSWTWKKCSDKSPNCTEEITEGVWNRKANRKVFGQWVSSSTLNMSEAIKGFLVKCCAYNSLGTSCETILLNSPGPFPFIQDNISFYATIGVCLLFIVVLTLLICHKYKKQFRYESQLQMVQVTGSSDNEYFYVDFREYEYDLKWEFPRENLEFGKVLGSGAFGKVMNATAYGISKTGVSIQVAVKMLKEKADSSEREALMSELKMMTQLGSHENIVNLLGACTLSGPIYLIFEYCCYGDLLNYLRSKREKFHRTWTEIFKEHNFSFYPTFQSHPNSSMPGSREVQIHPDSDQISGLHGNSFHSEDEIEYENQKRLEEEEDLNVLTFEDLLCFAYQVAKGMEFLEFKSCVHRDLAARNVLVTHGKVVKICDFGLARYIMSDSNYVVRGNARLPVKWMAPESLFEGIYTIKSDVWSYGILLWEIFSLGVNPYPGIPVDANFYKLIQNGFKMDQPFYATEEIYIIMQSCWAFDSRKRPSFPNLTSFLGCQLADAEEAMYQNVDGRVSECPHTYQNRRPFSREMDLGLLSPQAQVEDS
# [16] = target: Vascular endothelial growth factor receptor 3 (Homo sapiens) (UniProt P35916); conditions: at 0.1 µM
# Vascular endothelial growth factor receptor 3 (Homo sapiens), sequence (P35916 whole entry): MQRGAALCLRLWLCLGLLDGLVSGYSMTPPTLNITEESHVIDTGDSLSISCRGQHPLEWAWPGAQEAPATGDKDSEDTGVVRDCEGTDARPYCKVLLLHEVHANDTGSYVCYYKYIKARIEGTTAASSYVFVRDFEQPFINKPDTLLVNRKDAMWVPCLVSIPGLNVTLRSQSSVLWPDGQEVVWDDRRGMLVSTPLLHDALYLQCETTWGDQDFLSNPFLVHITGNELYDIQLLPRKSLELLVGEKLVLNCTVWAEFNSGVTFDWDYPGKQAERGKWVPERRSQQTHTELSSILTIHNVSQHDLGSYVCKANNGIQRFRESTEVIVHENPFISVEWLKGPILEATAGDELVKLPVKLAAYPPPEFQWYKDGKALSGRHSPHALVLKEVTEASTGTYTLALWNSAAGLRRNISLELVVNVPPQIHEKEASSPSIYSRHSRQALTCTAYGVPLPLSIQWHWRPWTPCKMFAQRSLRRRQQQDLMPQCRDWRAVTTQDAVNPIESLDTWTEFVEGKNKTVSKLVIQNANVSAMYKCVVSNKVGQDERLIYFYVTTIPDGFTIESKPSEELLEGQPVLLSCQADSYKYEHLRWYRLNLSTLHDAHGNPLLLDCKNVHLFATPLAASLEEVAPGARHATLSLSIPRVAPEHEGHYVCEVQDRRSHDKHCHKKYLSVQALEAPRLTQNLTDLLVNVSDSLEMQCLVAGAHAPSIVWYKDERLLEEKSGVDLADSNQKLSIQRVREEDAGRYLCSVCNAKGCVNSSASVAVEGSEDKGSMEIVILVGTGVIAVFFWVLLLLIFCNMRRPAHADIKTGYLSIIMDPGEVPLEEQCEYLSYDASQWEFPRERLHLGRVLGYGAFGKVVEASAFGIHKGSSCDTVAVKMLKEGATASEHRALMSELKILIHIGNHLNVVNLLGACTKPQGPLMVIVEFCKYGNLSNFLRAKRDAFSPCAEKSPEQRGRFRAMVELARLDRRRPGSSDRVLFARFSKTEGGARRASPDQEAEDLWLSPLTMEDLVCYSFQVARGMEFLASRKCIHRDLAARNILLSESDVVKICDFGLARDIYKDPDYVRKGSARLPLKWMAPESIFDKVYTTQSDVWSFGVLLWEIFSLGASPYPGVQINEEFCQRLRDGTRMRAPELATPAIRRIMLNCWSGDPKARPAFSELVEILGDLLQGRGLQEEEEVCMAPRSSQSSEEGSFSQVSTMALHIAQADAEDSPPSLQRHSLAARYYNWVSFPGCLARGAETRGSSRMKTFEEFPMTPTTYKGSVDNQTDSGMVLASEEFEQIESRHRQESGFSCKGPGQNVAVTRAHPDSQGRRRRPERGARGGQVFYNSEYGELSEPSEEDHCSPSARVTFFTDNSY
# [17] = target: Vascular endothelial growth factor receptor 3 (Homo sapiens) (UniProt P35916); conditions: at 1 µM
# [18] = target: Macrophage colony-stimulating factor 1 receptor (Homo sapiens) (UniProt P07333); conditions: at 0.1 µM
# Macrophage colony-stimulating factor 1 receptor (Homo sapiens), sequence (P07333 whole entry): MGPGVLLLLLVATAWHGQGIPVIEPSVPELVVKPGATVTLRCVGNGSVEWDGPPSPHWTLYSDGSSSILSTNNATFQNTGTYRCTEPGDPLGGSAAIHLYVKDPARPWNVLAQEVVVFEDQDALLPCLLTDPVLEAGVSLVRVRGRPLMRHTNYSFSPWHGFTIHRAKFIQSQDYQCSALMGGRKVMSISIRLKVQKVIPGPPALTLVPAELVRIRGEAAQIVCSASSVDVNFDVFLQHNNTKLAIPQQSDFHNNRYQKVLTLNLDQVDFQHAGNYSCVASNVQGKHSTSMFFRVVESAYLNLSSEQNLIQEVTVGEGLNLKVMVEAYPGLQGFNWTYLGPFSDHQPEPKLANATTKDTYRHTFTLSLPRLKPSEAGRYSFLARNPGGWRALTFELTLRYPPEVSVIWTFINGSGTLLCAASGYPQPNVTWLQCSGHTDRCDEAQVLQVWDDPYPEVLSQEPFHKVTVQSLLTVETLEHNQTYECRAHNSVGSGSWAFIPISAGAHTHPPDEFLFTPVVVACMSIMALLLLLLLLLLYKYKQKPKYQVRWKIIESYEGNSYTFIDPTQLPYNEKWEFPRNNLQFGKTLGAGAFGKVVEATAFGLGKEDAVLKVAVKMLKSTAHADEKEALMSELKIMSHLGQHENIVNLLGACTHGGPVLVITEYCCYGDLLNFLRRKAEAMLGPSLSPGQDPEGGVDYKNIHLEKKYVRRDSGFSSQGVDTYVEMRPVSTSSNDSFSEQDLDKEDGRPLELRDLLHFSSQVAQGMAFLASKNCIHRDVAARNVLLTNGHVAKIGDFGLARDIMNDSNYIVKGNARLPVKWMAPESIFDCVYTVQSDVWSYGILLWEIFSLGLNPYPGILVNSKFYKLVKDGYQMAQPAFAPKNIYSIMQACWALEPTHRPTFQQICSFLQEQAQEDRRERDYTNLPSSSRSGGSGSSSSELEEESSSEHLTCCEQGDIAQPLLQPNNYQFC
# [19] = target: Macrophage colony-stimulating factor 1 receptor (Homo sapiens) (UniProt P07333); conditions: at 1 µM
# [20] = target: Tyrosine-protein kinase Fyn (Homo sapiens) (UniProt P06241); conditions: at 0.1 µM
# Tyrosine-protein kinase Fyn (Homo sapiens), sequence (P06241 2-537 limits assumed): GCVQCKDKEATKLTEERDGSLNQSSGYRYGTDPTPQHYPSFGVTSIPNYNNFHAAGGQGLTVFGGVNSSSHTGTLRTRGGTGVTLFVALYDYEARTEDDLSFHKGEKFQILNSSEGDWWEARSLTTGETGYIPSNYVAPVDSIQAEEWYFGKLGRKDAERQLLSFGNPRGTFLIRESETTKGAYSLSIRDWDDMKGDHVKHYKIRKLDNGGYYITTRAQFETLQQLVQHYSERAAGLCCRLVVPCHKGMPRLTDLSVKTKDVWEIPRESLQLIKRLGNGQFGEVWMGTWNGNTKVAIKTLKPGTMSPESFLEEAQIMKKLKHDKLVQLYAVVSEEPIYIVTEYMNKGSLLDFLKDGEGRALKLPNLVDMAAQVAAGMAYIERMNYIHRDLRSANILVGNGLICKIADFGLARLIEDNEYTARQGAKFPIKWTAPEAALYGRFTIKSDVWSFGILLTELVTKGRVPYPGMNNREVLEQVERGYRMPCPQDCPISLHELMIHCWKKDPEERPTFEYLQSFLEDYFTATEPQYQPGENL
Compound,inhibition [1] [%],inhibition [2] [%],inhibition [3] [%],inhibition [4] [%],inhibition [5] [%],inhibition [6] [%],inhibition [7] [%],inhibition [8] [%],inhibition [9] [%],inhibition [10] [%],inhibition [11] [%],inhibition [12] [%],inhibition [13] [%],inhibition [14] [%],inhibition [15] [%],inhibition [16] [%],inhibition [17] [%],inhibition [18] [%],inhibition [19] [%],inhibition [20] [%]
c1ccc(-c2nc3n(c2-c2ccc4c(c2)OCO4)CCC3)nc1,1.63,2.25,1.34,2.03,3.36,1.4,-0.68,4.7,3.16,4.73,0.13,1.59,1.37,4.41,4.03,13.3,15.8,4.57,1.74,1.85
COc1ccc(-c2oc3ncnc(N)c3c2-c2ccc(NC(=O)Nc3cc(C(F)(F)F)ccc3F)cc2)cc1,9.69,5.73,16.9,5.08,7.47,2.43,3.73,3.58,-1.9,6.04,39.3,5.59,4.48,8.85,47.1,47.4,98.4,21.9,90.2,8
COc1cc(/C=N/Nc2ncnc3[nH]ncc23)ccc1O,96.3,3.25,12,3.52,4.62,4.45,5.85,4.07,5.51,0.45,7.86,0.7,7.67,4.54,34,2.46,26.1,7.59,34.4,8.72

# Source: ChEMBL document CHEMBL1961873, “Compounds: GSK PKIS; Assays: Nanosyn kinase panel” (2012)
